Screening data (PubChem)
Rtt109 Vps75: inhibitors of Candida albicans Rtt109/Vps75 histone acetyltransferase; Q5AAJ8; purified Rtt109/Vps75, ThioGlo CoA-SH fluorescence, 4 h; inhibition, % at 34.9 µM; 0.16% of 330,000 active;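 active = inhibition of at least 50% in every replicate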
Target sequence (Q5AAJ8 whole entry, looked up): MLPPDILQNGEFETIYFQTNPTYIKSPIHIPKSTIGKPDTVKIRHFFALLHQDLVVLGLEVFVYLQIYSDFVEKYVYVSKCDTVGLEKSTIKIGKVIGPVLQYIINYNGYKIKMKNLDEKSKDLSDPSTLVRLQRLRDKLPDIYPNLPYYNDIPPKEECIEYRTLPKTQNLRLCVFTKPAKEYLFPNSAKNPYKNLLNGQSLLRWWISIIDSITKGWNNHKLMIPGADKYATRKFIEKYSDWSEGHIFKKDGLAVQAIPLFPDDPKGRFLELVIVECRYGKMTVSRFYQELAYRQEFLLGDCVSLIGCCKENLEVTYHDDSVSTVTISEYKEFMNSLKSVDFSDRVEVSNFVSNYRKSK
ALR inh: human ALR oxidase inhibition via reduced H2O2. P55789. purified ALR, DTT oxidation, H2O2 HRP-luminol luminescence. inhibition, % (no concentration beside the values). 3.8% of 290,000 active. AID 485317;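 active = mean replicate inhibition above about 79%, with every replicate also reaching it, limit read from the data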
Target sequence (P55789 whole entry, looked up): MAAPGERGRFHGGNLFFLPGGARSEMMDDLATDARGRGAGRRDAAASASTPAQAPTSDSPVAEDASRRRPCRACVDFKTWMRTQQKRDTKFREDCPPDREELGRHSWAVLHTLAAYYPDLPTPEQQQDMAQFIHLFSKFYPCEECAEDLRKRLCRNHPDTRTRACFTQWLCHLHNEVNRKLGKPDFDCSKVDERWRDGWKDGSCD
ABHD5-PLIN5 inh: ABHD5-PLIN5 protein interaction inhibition; Q00G26+Q8WTS1; AID 602281; 0.78% of 360,000 active; inhibition, % at 4 µM; Split G. princeps luciferase complementation, luminescence, 4 h;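 active = inhibition above the mean inhibition across every tested compound plus 3 SD, cut at about 22% in these data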;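 note: 0% = DMSO only wells and the 100% control is not disclosed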
PRMT1 inh: inhibitors of human PRMT1. recombinant PRMT1, activity-based probe fluorescence polarization. inhibition, % at 2.79 µM. 1.3% of 370,000 active. AID 652257;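 active = inhibition above about 21% made by adding two undisclosed values, limit read from the data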
LANA-H2A inh: blocks KSHV LANA binding to histone H2A/H2B; Q9QR71; cell-free LANA-H2A/H2B peptide, fluorescence polarization; inhibition, % (no concentration beside the values); 0.6% of 320,000 active; AID 2629; in the data active = inhibition mostly above about 10%, no sharp cut-off; inactive = mostly below about 6.7%
rCAG binder: molecules binding r(CAG) RNA repeats; r(CAG) RNA repeat, TO-PRO-1 dye displacement fluorescence; inhibition, % at 3 µM; 1.3% of 370,000 active;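 active = inhibition above the plate cutoff, the mean of all test compounds on that plate plus 3 SD, cut at about 35% in these data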;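 note: 0% = DMSO alone and 100% = 100 µM mitoxantrone as full dye displacement; higher means more dye released from RNA so lower well fluorescence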
Active calls of the source: *; i = inactive; . = not tested or not shown. The list is not random: actives were taken first. Their share in the collection is about 5.9%.

SMILES | Rtt109 Vps75 | ALR inh | ABHD5-PLIN5 inh | PRMT1 inh | LANA-H2A inh | rCAG binder
COc1ccc(-n2c(SCc3cccc4ccccc34)nnc2-c2ccccc2)cc1 | . | . | . | 0 | . | 7
CSc1cc(-c2ccco2)oc1C(=O)c1ccco1 | 7 | -1 | 8 | 25* | 3 | 24
O=C(OCc1ccc(Br)cc1)c1ccncc1 | 57* | -7 | 5 | -1 | -4 | -1
Cc1noc(C)c1CSCC(=O)Nc1nc2ccc(S(C)(=O)=O)cc2s1 | 3 | 97* | 2 | 4 | 16 | 5
O=C(Nc1ccccc1C(=O)NCCCN1CCOCC1)c1ccc(Cl)cc1 | 9 | -9 | 8 | -3 | 88* | -6
Cc1cc(NC(=S)Nc2cccc3ccccc23)n[nH]1 | 6 | 10 | 0 | 23* | i | 1
O=c1oc(=S)oc2c1[C@H](c1ccc(Cl)cc1)O[C@H](C1CC1)C2 | . | . | 0 | 1 | . | 0
CCOc1cc(/C=N/NC(=O)Nc2ccccc2)ccc1O | 2 | 99* | -3 | -1 | 3 | -1
O=C(c1ccco1)N(CCC(c1ccccc1)c1ccco1)Cc1ccco1 (stereo not given) | 27 | 10 | 28* | 5 | -6 | 7
COc1cc(C(=O)NNc2nc3cc4c(cc3s2)OCO4)cc(OC)c1OC | 1 | 99* | -2 | 15 | -7 | 8
OCCNc1ncnc2c1ncn2[C@H]1CN(Cc2ccncc2)C[C@@H](CO)O1 | . | . | -4 | 1 | . | 1
O=C(O)C1CC(=O)N(Cc2ccc3c(c2)OCO3)C1 (stereo not given) | -11 | -27 | 4 | . | 3 | .
O=C1c2cccc3cccc(c23)C(=O)C1(O)O | -5 | 99* | -22 | 54* | 2 | 0
Cc1sc2nc(CSC(C)C(=O)Nc3cc(S(C)(=O)=O)ccc3Cl)[nH]c(=O)c2c1C (stereo not given) | -4 | 98* | 11 | 7 | 1 | 21
O=C(/C=C/c1cccc([N+](=O)[O-])c1)N1CCN(c2ccccn2)CC1 | -2 | 37 | -3 | -4 | 2 | 0
Nc1ncnc2c1ncn2[C@@H]1O[C@H](C(=O)NS(=O)(=O)c2cccs2)[C@@H](O)[C@H]1O | . | . | 0 | -5 | . | 3
O=C1CC(N2CCN(c3ccc(Cl)c(Cl)c3)CC2)C(=O)N1 (stereo not given) | 2 | 11 | 2 | 1 | 1 | -4
Cc1nc(-c2ccc(NC(=O)CC(C)C)cc2)cs1 | 4 | 100* | 2 | 5 | -5 | -2
O=C(O)/C=C/C(=O)Nc1ccc(S(=O)(=O)N2CCCC2)cc1 | 64* | -4 | 10 | 2 | -7 | 4
CN1CCSc2ccc(C(=O)Nc3cc(F)ccc3F)cc21 | -11 | 10 | -4 | 15 | 5 | 4
CCCCOCCCNC(=O)C[C@H]1C[C@@]2(C(=O)OC)C(=C[C@H](C(C)C)O[C@@H]2C2CC2)N(CCC2=CCCCC2)C1=O | . | . | . | 6 | . | 6
O=C(CN1C(=O)S/C(=C\C=C\c2ccccc2)C1=O)N1CCOCC1 | . | -13 | 4 | 0 | -3 | 3
Cc1cc(C)nc(SCC(=O)Nc2ccc(N3CCOCC3)cc2)n1 | 1 | 98* | -2 | -2 | 3 | -3
O=C(Nc1nnc(-c2ccc(F)cc2)o1)c1ccco1 | 9 | 96* | -4 | 1 | -3 | 2
O=C(CSc1nc(O)cc(=O)n1C1CCCC1)Nc1cccc(Cl)c1Cl | -2 | 99* | 1 | 13 | 2 | 32
SMILES | Rtt109 Vps75 | ALR inh | ABHD5-PLIN5 inh | PRMT1 inh | LANA-H2A inh | rCAG binder
COc1cccc(-c2nc(CS(=O)CC(=O)NCc3ccccc3)c(C)o2)c1 (stereo not given) | -3 | 100* | 7 | 3 | -3 | 0
COc1cc(/C=N/Nc2nc3ccccc3o2)cc(OC)c1O | -16 | 99* | 4 | 11 | -4 | 1
O=C(NC1CCCC1)C(c1ccco1)N1CCC(O)(c2ccc(Cl)cc2)CC1 (stereo not given) | . | . | 2 | 6 | . | -1
O=C(c1ccco1)N1CCN=C1SCc1ccccc1Cl | -5 | 99* | -3 | 2 | 0 | -1
C[C@H]1[C@H](N(Cc2ccccc2)Cc2ccccc2)CC[C@@]23CCCN2C(=O)CCC[C@@H]13 | . | . | . | 1 | . | .
COc1ccc(N2CCN(C(=O)c3ccc(CS(=O)c4cccc(C)c4)o3)CC2)cc1 (stereo not given) | 2 | 99* | 1 | 5 | -8 | -6
Cc1ccc(NCCC(=O)c2cccs2)cc1C | 0 | 99* | 9 | 11 | -3 | -3
CCN1C(=O)S/C(=C\c2ccc(N3CCOCC3)cc2C)C1=O | 24 | . | 2 | -1 | 4 | -5
Cc1ccc(OCC(=O)OCC(=O)NC2CCCCCC2)cc1C | . | . | 14 | 0 | . | -2
CCOC(=O)c1sc(NC(=O)CCN2CCCCCC2)c(C(=O)OCC)c1C | . | 97* | 8 | 4 | 3 | 2
CC(C)(C)C1=CC(=Nc2ccccc2N)C=C(C(C)(C)C)C1=O | 2 | -18 | 7 | 1 | 2 | -2
Clc1ccc(C2=CSC3=NCCN23)cc1Cl | -2 | 97* | 10 | 11 | -6 | -1
CCOc1ccccc1NC(=O)/C(C#N)=C/c1c(C)nn(-c2ccccc2)c1Cl | -7 | 7 | -3 | -3 | 3 | 4
Cc1cccc(-n2c(CCn3nc(C)c([N+](=O)[O-])c3C)n[nH]c2=S)c1 | 3 | 92* | -10 | 2 | 1 | 1
COc1ccc(/C(O)=C/C(=O)C(=O)NNC(=O)c2ccccc2)cc1 | -24 | . | 0 | -1 | -7 | 25
COCCCN1C(=O)[C@H](CC(=O)N2CCOCC2)[C@]2(C(=O)OC)CCCCC=C12 | . | . | . | 2 | . | 0
CC1(CCc2ccccc2)NC(=S)N(c2ccc(Cl)cc2)N1 (stereo not given) | 8 | 94* | 6 | 11 | 7 | 1
NS(=O)(=O)c1ccc(CCNC(=O)CSc2ccc([N+](=O)[O-])cc2)cc1 | -5 | 3 | 3 | 9 | 2 | 3
COC(C(=O)N/N=C(\C)CC(=O)Nc1ccc(Cl)cc1C)c1ccccc1 (stereo not given) | 0 | 3 | 1 | 2 | 2 | 0
CC(C)=CCC/C(C)=C/CNC(=O)C[C@H]1C[C@H](C(=O)N2CCCCC2)[C@@]2(C)c3[nH]c4cc(-c5ccco5)ccc4c3CCN2C1=O | 2 | . | 9 | 24* | . | 21
COc1ccc(Oc2c(C)nc(SCC(=O)c3ccc(Cl)cc3)[nH]c2=O)cc1 | 16 | 88* | -4 | -1 | 0 | 26
Cn1c(=O)c2c([nH]c(=S)n2Cc2ccc(Cl)cc2)n(C)c1=O | -1 | 50 | -19 | 3 | 10 | 6
Cc1ccccc1NS(=O)(=O)c1cc2c(cc1C)N(C)CCO2 | 0 | 98* | -4 | 5 | 17 | 5
O=C(O)C(C/C(=N/O)c1ccc(Br)cc1)P(=O)(c1ccccc1)c1ccccc1 (stereo not given) | -1 | -1 | 0 | 7 | 15* | 9
Nc1nc(=S)c2ncn(C3OC(CO)C(O)C3O)c2[nH]1 (stereo not given) | -4 | 9 | -10 | 23* | 2 | 28
COC(=O)[C@H]1C[C@@]2(N3CCCC3)c3ccccc3N(C(=O)OC(C)(C)C)[C@H]2N1C(=O)OC(C)(C)C | . | . | . | 1 | . | -1
O=S1(=O)CC(N2CCC(c3ccccc3)CC2)CN1Cc1cn(Cc2ccc(C(F)(F)F)cc2)nn1 (stereo not given) | . | . | . | -1 | . | -1
CN1CCN(S(=O)(=O)c2ccc(F)cc2)CC1 | . | . | 6 | -6 | . | 3
